Measurements reported in ChEMBL document CHEMBL1961873, “Compounds: GSK PKIS; Assays: Nanosyn kinase panel” (2012).

Legend:
[1] = biological target: Serine/threonine-protein kinase pim-2 (Homo sapiens) (UniProt Q9P1W9); details: at 1 µM;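 also: each value is a mean of the inhibition measurements against the kinase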
[2] = biological target: Serine/threonine-protein kinase pim-3 (Homo sapiens) (UniProt Q86V86); details: at 0.1 µM
[3] = biological target: Serine/threonine-protein kinase pim-3 (Homo sapiens) (UniProt Q86V86); details: at 1 µM
[4] = biological target: T1, MAP kinase-activated protein kinase 5 (Homo sapiens) (UniProt Q8IW41); details: at 0.1 µM
T1 sequence (whole entry): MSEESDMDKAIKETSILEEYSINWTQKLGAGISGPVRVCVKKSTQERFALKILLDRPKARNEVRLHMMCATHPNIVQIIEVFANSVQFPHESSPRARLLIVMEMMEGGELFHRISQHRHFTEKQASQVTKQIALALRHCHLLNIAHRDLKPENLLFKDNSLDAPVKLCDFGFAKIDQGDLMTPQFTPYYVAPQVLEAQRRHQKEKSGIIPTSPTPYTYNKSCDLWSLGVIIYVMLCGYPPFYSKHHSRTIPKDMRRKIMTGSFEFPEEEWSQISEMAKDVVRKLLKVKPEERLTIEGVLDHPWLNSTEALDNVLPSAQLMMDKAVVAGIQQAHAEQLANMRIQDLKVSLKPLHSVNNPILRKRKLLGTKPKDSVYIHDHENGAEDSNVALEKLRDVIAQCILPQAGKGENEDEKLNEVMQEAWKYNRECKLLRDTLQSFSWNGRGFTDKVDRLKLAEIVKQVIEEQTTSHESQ

[5] = biological target: T1, MAP kinase-activated protein kinase 5 (Homo sapiens); details: at 1 µM
[6] = biological target: Serine/threonine-protein kinase SIK1 (Homo sapiens) (UniProt P57059); details: at 0.1 µM
Serine/threonine-protein kinase SIK1 (Homo sapiens), sequence (P57059 whole entry): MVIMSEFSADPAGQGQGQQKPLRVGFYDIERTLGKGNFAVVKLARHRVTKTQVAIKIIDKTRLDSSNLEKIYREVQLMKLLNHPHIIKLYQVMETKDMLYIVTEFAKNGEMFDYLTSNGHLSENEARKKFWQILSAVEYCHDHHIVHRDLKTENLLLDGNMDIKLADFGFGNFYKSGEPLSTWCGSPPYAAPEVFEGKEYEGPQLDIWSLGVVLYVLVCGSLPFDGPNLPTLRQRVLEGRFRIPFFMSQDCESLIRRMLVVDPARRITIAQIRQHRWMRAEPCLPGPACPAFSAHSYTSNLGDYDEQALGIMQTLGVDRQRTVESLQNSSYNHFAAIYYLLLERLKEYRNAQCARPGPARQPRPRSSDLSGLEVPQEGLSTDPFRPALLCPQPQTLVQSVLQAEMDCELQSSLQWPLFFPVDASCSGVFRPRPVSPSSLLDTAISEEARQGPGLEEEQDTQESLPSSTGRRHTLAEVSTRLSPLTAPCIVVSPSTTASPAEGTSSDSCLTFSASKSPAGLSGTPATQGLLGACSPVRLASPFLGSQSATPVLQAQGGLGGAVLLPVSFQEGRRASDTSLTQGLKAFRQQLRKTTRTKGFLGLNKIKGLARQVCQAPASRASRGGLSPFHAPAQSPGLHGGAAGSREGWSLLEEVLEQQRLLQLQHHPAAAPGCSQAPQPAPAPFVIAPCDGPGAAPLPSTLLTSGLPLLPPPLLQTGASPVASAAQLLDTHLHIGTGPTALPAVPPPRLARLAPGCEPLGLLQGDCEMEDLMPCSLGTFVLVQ

[7] = biological target: Serine/threonine-protein kinase SIK1 (Homo sapiens) (UniProt P57059); details: at 1 µM
[8] = biological target: Serine/threonine-protein kinase SIK2 (Homo sapiens) (UniProt Q9H0K1); details: at 0.1 µM
Serine/threonine-protein kinase SIK2 (Homo sapiens), sequence (Q9H0K1 whole entry, looked up): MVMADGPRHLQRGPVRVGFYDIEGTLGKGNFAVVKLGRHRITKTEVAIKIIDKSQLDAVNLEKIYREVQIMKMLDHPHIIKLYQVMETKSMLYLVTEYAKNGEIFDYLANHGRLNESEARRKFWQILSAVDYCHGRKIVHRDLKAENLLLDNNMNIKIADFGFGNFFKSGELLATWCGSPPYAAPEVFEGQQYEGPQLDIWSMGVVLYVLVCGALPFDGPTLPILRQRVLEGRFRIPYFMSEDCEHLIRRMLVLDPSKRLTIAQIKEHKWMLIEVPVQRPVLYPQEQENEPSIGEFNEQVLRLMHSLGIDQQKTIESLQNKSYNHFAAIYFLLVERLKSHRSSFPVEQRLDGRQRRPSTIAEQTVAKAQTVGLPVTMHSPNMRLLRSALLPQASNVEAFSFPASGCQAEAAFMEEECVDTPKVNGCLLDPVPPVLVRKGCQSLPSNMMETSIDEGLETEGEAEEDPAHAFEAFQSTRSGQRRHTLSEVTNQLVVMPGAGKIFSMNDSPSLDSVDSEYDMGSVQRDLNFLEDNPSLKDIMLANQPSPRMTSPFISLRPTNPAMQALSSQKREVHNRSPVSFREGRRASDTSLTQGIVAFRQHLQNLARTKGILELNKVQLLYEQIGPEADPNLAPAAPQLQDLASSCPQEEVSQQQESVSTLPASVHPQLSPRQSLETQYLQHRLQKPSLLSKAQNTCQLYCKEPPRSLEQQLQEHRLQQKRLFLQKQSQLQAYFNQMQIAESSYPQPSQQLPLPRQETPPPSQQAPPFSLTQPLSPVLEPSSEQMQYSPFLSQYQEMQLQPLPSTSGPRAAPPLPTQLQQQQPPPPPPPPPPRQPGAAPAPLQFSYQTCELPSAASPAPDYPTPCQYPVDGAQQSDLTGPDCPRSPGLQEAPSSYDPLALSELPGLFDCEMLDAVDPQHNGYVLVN

[9] = biological target: Serine/threonine-protein kinase SIK2 (Homo sapiens) (UniProt Q9H0K1); details: at 1 µM
[10] = biological target: T2, Serine/threonine-protein kinase TBK1 (Homo sapiens) (UniProt Q9UHD2); details: at 0.1 µM
T2 sequence (whole entry): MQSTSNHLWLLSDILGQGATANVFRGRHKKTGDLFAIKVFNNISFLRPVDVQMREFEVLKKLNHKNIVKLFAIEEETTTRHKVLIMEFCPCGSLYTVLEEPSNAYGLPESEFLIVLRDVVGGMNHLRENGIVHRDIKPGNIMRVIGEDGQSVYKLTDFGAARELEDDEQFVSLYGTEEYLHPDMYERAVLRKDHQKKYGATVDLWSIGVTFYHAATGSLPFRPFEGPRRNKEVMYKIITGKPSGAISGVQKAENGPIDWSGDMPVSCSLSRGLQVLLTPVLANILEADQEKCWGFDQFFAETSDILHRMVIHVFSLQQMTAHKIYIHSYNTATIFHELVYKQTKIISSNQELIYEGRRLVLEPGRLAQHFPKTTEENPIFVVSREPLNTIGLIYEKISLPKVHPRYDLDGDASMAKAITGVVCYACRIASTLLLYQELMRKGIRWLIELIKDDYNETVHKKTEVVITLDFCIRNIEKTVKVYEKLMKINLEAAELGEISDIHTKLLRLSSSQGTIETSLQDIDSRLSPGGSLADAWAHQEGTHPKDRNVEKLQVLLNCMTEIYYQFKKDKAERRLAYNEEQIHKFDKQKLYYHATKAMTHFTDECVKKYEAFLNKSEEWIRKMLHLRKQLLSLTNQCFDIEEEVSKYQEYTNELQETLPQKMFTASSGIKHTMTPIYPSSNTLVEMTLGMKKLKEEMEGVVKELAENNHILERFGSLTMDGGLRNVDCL

[11] = biological target: T2, Serine/threonine-protein kinase TBK1 (Homo sapiens); details: at 1 µM
[12] = biological target: T3, Testis-specific serine/threonine-protein kinase 1 (Homo sapiens) (UniProt Q9BXA7); details: at 0.1 µM
T3 sequence (whole entry): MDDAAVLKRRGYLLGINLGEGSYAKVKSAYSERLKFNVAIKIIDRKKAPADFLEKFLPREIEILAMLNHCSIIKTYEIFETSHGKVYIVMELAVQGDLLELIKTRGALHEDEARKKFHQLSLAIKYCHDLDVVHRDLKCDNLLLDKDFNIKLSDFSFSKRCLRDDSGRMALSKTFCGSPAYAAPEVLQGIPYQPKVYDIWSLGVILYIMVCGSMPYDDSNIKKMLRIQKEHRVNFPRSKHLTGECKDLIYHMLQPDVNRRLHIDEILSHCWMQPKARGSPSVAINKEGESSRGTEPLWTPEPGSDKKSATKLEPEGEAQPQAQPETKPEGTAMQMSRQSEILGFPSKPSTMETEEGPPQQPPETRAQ

[13] = biological target: T3, Testis-specific serine/threonine-protein kinase 1 (Homo sapiens); details: at 1 µM
[14] = biological target: T4, Testis-specific serine/threonine-protein kinase 2 (Homo sapiens) (UniProt Q96PF2); details: at 0.1 µM
T4 sequence (whole entry): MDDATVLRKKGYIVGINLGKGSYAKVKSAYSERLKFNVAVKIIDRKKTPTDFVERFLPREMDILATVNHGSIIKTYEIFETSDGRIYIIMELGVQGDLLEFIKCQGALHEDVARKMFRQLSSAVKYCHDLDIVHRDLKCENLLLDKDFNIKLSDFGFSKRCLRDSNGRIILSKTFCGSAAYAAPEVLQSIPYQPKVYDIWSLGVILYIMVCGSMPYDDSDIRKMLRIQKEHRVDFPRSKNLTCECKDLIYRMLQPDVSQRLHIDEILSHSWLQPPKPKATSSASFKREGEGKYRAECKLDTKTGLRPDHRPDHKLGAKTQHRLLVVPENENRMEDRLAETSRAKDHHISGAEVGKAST

[15] = biological target: T4, Testis-specific serine/threonine-protein kinase 2 (Homo sapiens); details: at 1 µM
[16] = biological target: Casein kinase I isoform alpha (Homo sapiens) (UniProt P48729); details: at 0.1 µM
Casein kinase I isoform alpha (Homo sapiens), sequence (P48729 2-337 limits assumed): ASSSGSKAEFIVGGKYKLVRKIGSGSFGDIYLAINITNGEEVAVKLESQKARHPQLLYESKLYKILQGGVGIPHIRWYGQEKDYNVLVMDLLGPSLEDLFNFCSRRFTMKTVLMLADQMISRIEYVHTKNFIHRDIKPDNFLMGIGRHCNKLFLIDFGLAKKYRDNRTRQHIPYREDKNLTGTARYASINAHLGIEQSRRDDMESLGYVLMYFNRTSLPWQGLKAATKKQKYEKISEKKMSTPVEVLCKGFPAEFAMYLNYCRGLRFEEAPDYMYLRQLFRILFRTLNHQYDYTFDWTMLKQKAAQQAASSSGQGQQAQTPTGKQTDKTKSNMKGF

[17] = biological target: Casein kinase I isoform alpha (Homo sapiens) (UniProt P48729); details: at 1 µM
[18] = biological target: Casein kinase I isoform gamma-1 (Homo sapiens) (UniProt Q9HCP0); details: at 0.1 µM
Casein kinase I isoform gamma-1 (Homo sapiens), sequence (Q9HCP0 whole entry, looked up, canonical isoform): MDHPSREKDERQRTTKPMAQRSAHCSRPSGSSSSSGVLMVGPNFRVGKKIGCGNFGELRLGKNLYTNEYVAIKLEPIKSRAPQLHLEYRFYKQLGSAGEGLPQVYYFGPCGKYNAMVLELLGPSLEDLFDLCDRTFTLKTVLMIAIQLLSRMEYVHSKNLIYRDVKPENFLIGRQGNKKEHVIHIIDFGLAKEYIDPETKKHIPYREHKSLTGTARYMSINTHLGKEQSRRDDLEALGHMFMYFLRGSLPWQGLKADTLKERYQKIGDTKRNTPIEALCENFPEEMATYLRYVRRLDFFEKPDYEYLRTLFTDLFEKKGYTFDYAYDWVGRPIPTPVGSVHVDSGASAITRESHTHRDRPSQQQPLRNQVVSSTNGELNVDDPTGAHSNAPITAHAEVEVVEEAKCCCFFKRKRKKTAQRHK

[19] = biological target: Casein kinase I isoform gamma-1 (Homo sapiens) (UniProt Q9HCP0); details: at 1 µM
[20] = biological target: Casein kinase I isoform gamma-2 (Homo sapiens) (UniProt P78368); details: at 0.1 µM;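 also: values are mean inhibition figures reported as part of the GSK PKIS dataset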
Casein kinase I isoform gamma-2 (Homo sapiens), sequence (P78368 whole entry, looked up, canonical isoform): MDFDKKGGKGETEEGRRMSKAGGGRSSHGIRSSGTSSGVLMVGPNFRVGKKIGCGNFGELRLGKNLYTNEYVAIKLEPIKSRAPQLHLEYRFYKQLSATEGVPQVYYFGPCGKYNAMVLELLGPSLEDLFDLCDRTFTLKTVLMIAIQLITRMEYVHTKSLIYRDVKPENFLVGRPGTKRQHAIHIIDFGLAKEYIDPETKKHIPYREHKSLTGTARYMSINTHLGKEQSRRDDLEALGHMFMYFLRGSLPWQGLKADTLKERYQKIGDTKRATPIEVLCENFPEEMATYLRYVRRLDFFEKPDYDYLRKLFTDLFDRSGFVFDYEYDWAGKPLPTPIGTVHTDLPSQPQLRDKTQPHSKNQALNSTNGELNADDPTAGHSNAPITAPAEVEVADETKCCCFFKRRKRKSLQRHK

Serine/threonine-protein kinase pim-2 (Homo sapiens), sequence (Q9P1W9 whole entry, looked up): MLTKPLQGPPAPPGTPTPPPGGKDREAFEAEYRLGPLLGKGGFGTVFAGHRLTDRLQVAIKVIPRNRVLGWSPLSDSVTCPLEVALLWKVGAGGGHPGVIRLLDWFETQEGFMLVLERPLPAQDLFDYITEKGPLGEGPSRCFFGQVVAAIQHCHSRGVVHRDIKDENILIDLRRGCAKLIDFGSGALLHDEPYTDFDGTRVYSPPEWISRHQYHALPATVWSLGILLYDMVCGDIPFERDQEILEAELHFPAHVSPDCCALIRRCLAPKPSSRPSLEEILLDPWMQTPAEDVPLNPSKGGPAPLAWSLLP

Row | SMILES | inhibition [1] [%] | inhibition [2] [%] | inhibition [3] [%] | inhibition [4] [%] | inhibition [5] [%] | inhibition [6] [%] | inhibition [7] [%] | inhibition [8] [%] | inhibition [9] [%] | inhibition [10] [%] | inhibition [11] [%] | inhibition [12] [%] | inhibition [13] [%] | inhibition [14] [%] | inhibition [15] [%] | inhibition [16] [%] | inhibition [17] [%] | inhibition [18] [%] | inhibition [19] [%] | inhibition [20] [%]
1 | Cc1cc(Cl)cc2c1NC(=O)C2=NNc1ccc(S(N)(=O)=O)cc1 | 0.51 | 0.42 | 2.98 | 1.54 | 2.85 | 1.46 | 4.61 | 5.46 | -2.05 | 1.17 | 1.59 | 4.21 | 4.86 | 2.71 | 5.17 | 1.05 | 0.59 | 1.63 | 1.59 | 1.66
2 | CCS(=O)(=O)c1ccc(OC)c(Nc2ncc(-c3cccc(OC)c3)o2)c1 | 0.96 | -0.8 | -0.55 | 0.94 | -0.22 | 6.26 | 28.6 | 8.33 | 31.2 | 0.69 | 9.22 | 1.15 | -0.25 | 1.31 | -3.49 | 1.44 | 6.31 | 2.59 | 6.2 | 1.91
3 | [O-][S+]1CCN(Cc2ccc(-c3ccc4ncnc(Nc5ccc(OCc6ccccc6)c(Cl)c5)c4c3)o2)CC1 | 0.25 | 0.7 | 1.32 | 0.67 | 0.37 | 0.43 | 7.59 | 1.44 | 5.75 | 0.91 | 2.35 | 2.58 | 2.95 | 1.24 | 1.08 | 1.88 | 2.94 | 1.25 | 2.34 | 0.8
4 | COc1cccc(-n2nc(C)c3c(N/N=C(\C)c4ccncc4)ncnc32)c1 | -0.42 | -0.59 | -1.03 | -0.18 | -0.64 | 1.56 | 3.69 | 0.4 | -0.38 | -0.16 | -1.57 | 1.47 | 1.88 | -0.53 | -0.42 | -1.81 | 0.17 | 0.02 | 0.62 | 0.14
5 | CN(c1ccc(NC(=O)Nc2ccc(OC(F)(F)F)cc2)cc1)c1ccnc(Nc2cccc(S(N)(=O)=O)c2)n1 | 0.39 | 0.72 | -1.83 | 0.88 | -0.8 | 3.04 | 7.29 | 0.98 | -0.49 | 0.04 | 9.01 | 1.37 | 2.44 | 1.3 | 1.3 | 2.69 | -0.75 | 2.75 | 3.06 | 2.32
6 | CN(C)CCCn1c(-c2nonc2N)nc2cnccc21 | 0.24 | -0.78 | 1.03 | 0.98 | -0.25 | 3.24 | 8.57 | -0.97 | 5.74 | 1.24 | 6.08 | 3.44 | 7.78 | 0.64 | 0.45 | 5.03 | 6.31 | 4.45 | 5.34 | 3.15
7 | O=C1Nc2ccccc2/C1=C/Nc1ccc2[nH]c(=O)[nH]c2c1 | -0.46 | -0.36 | 5.21 | 1.86 | 5 | 3.92 | 14.9 | 9.13 | 17.6 | 8.2 | 21.2 | 4.5 | 8.92 | 3.14 | 4.56 | 8.75 | 21.8 | 4.87 | 7.45 | 3.6
8 | C[C@@H](Oc1cc(-n2cnc3ccc(OCC4CCN(C)CC4)cc32)sc1C(N)=O)c1ccccc1C(F)(F)F | 1.56 | 8.51 | 47.6 | -0.8 | -1.08 | 13.5 | 65.6 | 6.88 | 30.3 | -2.73 | -1.33 | 1.47 | 22.4 | -1.17 | -0.35 | -4.16 | -1.43 | -1.72 | -1.25 | -1.74
9 | Cc1ccc(NC(=O)CC2CC2)cc1-c1ccc(C(=O)NCC2CC2)cc1 | 0.37 | 0.23 | 1.25 | 1.21 | 1.26 | 3.64 | 9.75 | 5.46 | 4.87 | 2.81 | 5.71 | 3.65 | 2.94 | 2.59 | 1.29 | 7.12 | 3.9 | 1.42 | 2.32 | 2.95
10 | FC(F)(F)c1ccc(-c2nn3ncccc3c2-c2ccnc(Nc3ccc4c(c3)OCCO4)n2)cc1 | 5.12 | 6.66 | 10.2 | 2.37 | 5.39 | -4.38 | 0.84 | -0.15 | 0.08 | 5.62 | 4.67 | 1.27 | 4.75 | 2.11 | 5.84 | 9.84 | 4.54 | -0.1 | 0.59 | 0.52
11 | CC(C)c1ccc(Nc2nccc(-c3cnn4ncccc34)n2)cc1 | 1.73 | 0.51 | 6.16 | 0.53 | 1.09 | 4.79 | 8.55 | 2.73 | 11.3 | 1.14 | 13.9 | 3.15 | 5.95 | 2.67 | 0.57 | -5.73 | 12.9 | 2.02 | 8.9 | 3.16
12 | Cc1cc(O)cc(C)c1/C=C/c1cncc(C(=O)N(C)C)c1 | 0.34 | -1.55 | -0.09 | 0.59 | -0.52 | 9.45 | 29.4 | 4.34 | 4.27 | 1.36 | 4.11 | 4.05 | 0.84 | 2.08 | 0.19 | 1.94 | 3.01 | 1.26 | 1.95 | 1.03
13 | COc1ccc(-c2nn3ncccc3c2-c2ccnc(Nc3cccc(C(F)(F)F)c3)n2)cc1 | 0.24 | -0.01 | 0.75 | 1.02 | 1.07 | 7.99 | 2.26 | 4.76 | 8.4 | 0.76 | 1.7 | 0.61 | 1.94 | 1.17 | 0.38 | 0.44 | 2.43 | 2.67 | 2.71 | 2.72
14 | COc1cc2ncn(-c3cc(OCc4ccccc4S(C)(=O)=O)c(C#N)s3)c2cc1OC | 1.39 | -0.4 | -0.82 | 0.7 | -0.19 | 16.1 | 61 | 21.9 | 69.4 | 64.9 | 83 | 22.1 | 69.2 | 0.6 | 4.54 | 3.32 | 3.58 | 3.26 | 4.23 | 2.02
